SARS PLP yeast – SARS-CoV PLP inhibition in yeast. S. cerevisiae expressing SARS-CoV PLpro, growth rescue. Potency, µM (top dose mostly 32.9 µM), most hits filed as activators. 330,000 compounds, 0.19% hits. AID 485353; also: nearly all actives have a fitted effect of over 55% in size
NS1 function inh – inhibitors of influenza NS1 protein function; Potency, µM (top dose mostly 46.1 µM); 270,000 compounds, 0.4% hits; AID 2326; also: actives are rising curves; nearly all actives have a fitted effect of over 50% in size
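Read-out: OD600 growth recovery of NS1-expressing budding yeast. Cells grown overnight at 30C in -URA glucose medium, washed, resuspended and diluted 1:100 in 2% galactose assay medium, pH 6.0. Same strain lacking NS1 served as positive control.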
Shiga toxin inh – inhibitors of Shiga toxin in Vero cells | Vero cells, Shiga toxin protein synthesis inhibition reporter | inhibition, % at 38.7 µM | 290,000 compounds, 9.2% hits; in the data active = inhibition mostly above about 28%, no sharp cut-off; inactive = mostly below about 43%
CHX counter – counter-screen for Shiga toxin inhibitors: cycloheximide protein synthesis inhibition | AID 2314 | 300,000 compounds, 12% hits | cell reporter, cycloheximide protein synthesis inhibition counterscreen | max response, %; in the data active = max response mostly above about 13%, no sharp cut-off; inactive = mostly below about 14%; also: read at 38.3 µM for the half of the compounds with a filed dose
Pf growth 96h – inhibits malaria parasite growth, 96 h; P. falciparum luciferase reporter growth, 96 h; Potency, µM (top dose mostly 28.7 µM), actives largely listed as inhibitors; 320,000 compounds, 6.9% hits; AID 504834; active = well fitted inhibition curve with a large enough effect; inconclusive = small, poorly fitted or top-dose-only effect, or another doubt; inactive = no such curve, though single readings can be large or run the other way
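96 h incubation, 37 C, 5% CO2, of luciferase-reporter P. falciparum-infected RBCs (2% hematocrit, 0.05% parasitemia final) with test compounds; endpoint luminescence.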
Pf growth 48h – P. falciparum growth inhibition at 48 hours (one generation); P. falciparum luciferase growth in erythrocytes, 48 h; Potency, µM (highest dose often 28.7 µM), actives largely listed as inhibitors; 310,000 compounds, 5.9% hits; AID 504832; active = well fitted inhibition curve with a large enough effect; inconclusive = small, poorly fitted or top-dose-only effect, or another doubt; inactive = no such curve, though single readings can be large or run the other way
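In quantitative HTS format, infected erythrocytes bearing luciferase-reporter parasites were treated for a single generation at 37 C. Luminescence after adding detection reagent served as the growth measure.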
Hits are given with their value. Hits are enriched below; roughly 21% of the tested compounds scored in any of these assays. Unless noted, calls follow the shape of the full dose curve.

OC1(c2ccccc2)CN(c2ccccc2)C2=[N+]1CCS2 (stereo not given) was read as SARS PLP yeast inactive, NS1 function inh inactive, Shiga toxin inh inactive, CHX counter inactive, Pf growth 96h inconclusive and Pf growth 48h inconclusive.
O=C(Nc1ccc(F)cc1)c1ccccc1F was read as NS1 function inh inactive, Shiga toxin inh 114, CHX counter 42, Pf growth 96h inactive and Pf growth 48h inactive.
Screening CCOCC(=O)Nc1c(C(=O)Nc2ccccc2OC)oc2ccccc12 returned SARS PLP yeast inactive, NS1 function inh inactive, Shiga toxin inh inactive, CHX counter inactive, Pf growth 96h inactive and Pf growth 48h inactive.
For COc1ccc(C(=O)Nc2cccc(-c3nc4ncccc4o3)c2C)cc1OC the results were SARS PLP yeast inactive, NS1 function inh inactive, Shiga toxin inh inactive, CHX counter inactive, Pf growth 96h 3.7µM and Pf growth 48h inactive.
COc1ccc(C(=O)OCc2c(F)cccc2Cl)cc1S(=O)(=O)N1CCOCC1 was read as SARS PLP yeast inactive, Pf growth 96h inconclusive and Pf growth 48h inconclusive.
Cc1cccc(Nc2ncnc3ccc(Br)cc23)c1 was read as SARS PLP yeast inactive, NS1 function inh inactive, Shiga toxin inh inactive, CHX counter inactive, Pf growth 96h inactive and Pf growth 48h inconclusive.
CSc1nccc(N/N=C/c2ccccc2)n1 was read as SARS PLP yeast inactive, NS1 function inh inactive, Shiga toxin inh 90, CHX counter 59, Pf growth 96h inactive and Pf growth 48h inactive.
CC(C)CN1CCC(=O)N([C@H](COc2ccccc2)Cc2ccccc2)CC1 was read as SARS PLP yeast inactive, NS1 function inh inactive, Shiga toxin inh inactive, CHX counter inactive, Pf growth 96h 11.7µM and Pf growth 48h inconclusive.
For CCCNC(=S)Nc1c(C)n(C)n(-c2ccccc2)c1=O the results were SARS PLP yeast inactive, NS1 function inh inactive, Shiga toxin inh inactive, CHX counter inactive, Pf growth 96h inactive and Pf growth 48h inactive.
For Nc1ccccc1SCc1ccccc1Cl the results were SARS PLP yeast inactive, NS1 function inh inactive, Shiga toxin inh 56.1, CHX counter 24.6, Pf growth 96h inactive and Pf growth 48h inactive.
Screening COc1ccc(CNC(=O)C2(CC3CC(c4ccccc4)=NO3)CCN(C(=O)C3CCCC3)CC2)cc1 (stereo not given) returned SARS PLP yeast inactive, NS1 function inh inactive, Shiga toxin inh inactive, CHX counter inactive, Pf growth 96h 5.2µM and Pf growth 48h inconclusive.
Screening CCC1CCCCN1Cc1nc2ccccc2c(=O)n1CC(C)=O (stereo not given) returned SARS PLP yeast inactive, NS1 function inh inactive, Shiga toxin inh 75, CHX counter 34, Pf growth 96h inconclusive and Pf growth 48h inconclusive.
For COc1cc(O)c(C(CCN2CCCC2)c2ccc(N(C)C)cc2)c(OC)c1 (stereo not given) the results were SARS PLP yeast inactive, NS1 function inh inactive, Shiga toxin inh inactive, CHX counter inactive, Pf growth 96h 3.3µM and Pf growth 48h 2.9µM.
`CN(Cc1ccccc1)C(=O)C1CCCN(Cc2cccc(Cl)c2)C1` (stereo not given) gave SARS PLP yeast inactive, Shiga toxin inh inactive, CHX counter inactive, Pf growth 96h inactive and Pf growth 48h inactive.
`C=CS(=O)(=O)c1sc(Cl)c(N2CCOCC2)c1[N+](=O)[O-]` gave SARS PLP yeast inactive, NS1 function inh inactive, Shiga toxin inh inactive, CHX counter 15.6, Pf growth 96h inactive and Pf growth 48h inactive.
Screening O=C(Cn1cnc([N+](=O)[O-])c1)NCc1ccc(F)cc1 returned SARS PLP yeast inactive, NS1 function inh inactive, Shiga toxin inh inactive, CHX counter inactive, Pf growth 96h 6.6µM and Pf growth 48h inactive.
Screening CCCCNC(=O)C1CC(=O)N(c2ccc(OC)cc2)C1c1ccc(OC)cc1 (stereo not given) returned SARS PLP yeast inactive, NS1 function inh inactive, Shiga toxin inh inactive, CHX counter inactive, Pf growth 96h inactive and Pf growth 48h inactive.
`O=C(Nc1ccc(O)cc1)c1ccc(NC(=O)c2cccs2)cc1` gave SARS PLP yeast inactive, NS1 function inh inactive, Shiga toxin inh 87, CHX counter 38, Pf growth 96h inactive and Pf growth 48h inactive.
COc1ccc(N2CCN(C(=O)Cc3csc(NC(=O)Nc4ccccc4OC)n3)CC2)cc1 was read as SARS PLP yeast inactive, Pf growth 96h inconclusive and Pf growth 48h 7.4µM.

Screening results: PubChem BioAssay, National Center for Advancing Translational Sciences (NCATS)
